# KCNH2 WT inh: inhibitors of human wildtype KCNH2 potassium channel | Q12809 | 0.37% of 340,000 active | AID 720551 | activity change, % at 1.84 µM | U2OS, BacMam KCNH2, thallium flux FluxOr; hits give low values;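 active = maximum activity change below -70%; inconclusive = maximum activity change between -70% and -50%; inactive = maximum activity change above -50%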; note: % is set by controls: 0 for no effect and ±100 for the full control effect
# Target sequence (Q12809 whole entry, looked up): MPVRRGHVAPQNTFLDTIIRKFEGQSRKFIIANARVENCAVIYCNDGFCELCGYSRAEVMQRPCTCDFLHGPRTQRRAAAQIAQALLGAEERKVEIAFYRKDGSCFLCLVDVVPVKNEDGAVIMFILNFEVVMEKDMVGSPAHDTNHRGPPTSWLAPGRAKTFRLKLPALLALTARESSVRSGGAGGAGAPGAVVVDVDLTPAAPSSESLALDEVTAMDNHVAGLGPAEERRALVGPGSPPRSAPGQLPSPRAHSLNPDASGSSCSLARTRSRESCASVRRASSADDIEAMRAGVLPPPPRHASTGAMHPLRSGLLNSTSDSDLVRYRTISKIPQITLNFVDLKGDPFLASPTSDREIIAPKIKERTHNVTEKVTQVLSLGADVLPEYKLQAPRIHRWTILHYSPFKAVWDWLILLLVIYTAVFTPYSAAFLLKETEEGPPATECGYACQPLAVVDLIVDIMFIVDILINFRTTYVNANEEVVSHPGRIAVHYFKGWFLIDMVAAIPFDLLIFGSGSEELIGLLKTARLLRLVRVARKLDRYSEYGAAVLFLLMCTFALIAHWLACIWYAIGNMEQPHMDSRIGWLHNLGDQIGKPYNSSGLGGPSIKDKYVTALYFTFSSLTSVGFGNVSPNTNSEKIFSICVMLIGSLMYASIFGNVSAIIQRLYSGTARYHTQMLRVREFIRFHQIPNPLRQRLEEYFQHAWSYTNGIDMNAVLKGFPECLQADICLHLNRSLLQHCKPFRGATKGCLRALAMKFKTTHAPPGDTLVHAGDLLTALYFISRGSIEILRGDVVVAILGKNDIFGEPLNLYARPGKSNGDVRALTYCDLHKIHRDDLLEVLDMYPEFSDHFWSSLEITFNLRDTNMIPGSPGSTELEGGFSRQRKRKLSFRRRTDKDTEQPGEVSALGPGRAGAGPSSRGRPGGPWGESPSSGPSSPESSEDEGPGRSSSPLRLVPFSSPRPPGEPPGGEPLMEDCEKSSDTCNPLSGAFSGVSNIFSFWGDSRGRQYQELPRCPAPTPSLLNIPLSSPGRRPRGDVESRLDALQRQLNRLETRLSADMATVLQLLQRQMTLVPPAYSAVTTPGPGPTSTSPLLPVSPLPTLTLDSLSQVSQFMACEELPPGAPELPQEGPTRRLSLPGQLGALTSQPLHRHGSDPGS
#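 U2OS cells were transduced with wild-type KCNH2 virus (2.03 x 10^8 / mL) for 4 h at room temperature, then cultured overnight at 37 C. Thallium flux was read with FluxOr dye. Rate constants were normalized to DMSO controls.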
# KCNH2 3.1 block: inhibitors of human KCNH2 3.1 potassium channel isoform; 0.95% of 340,000 active; activity change, % (tested at about 1.8 µM); U2OS KCNH2 3.1, thallium flux FluxOr; hits give low values;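 active = maximum activity change below -70%; inconclusive = maximum activity change from -70% to -50%; inactive = maximum activity change above -50%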;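 note: thallium influx rate constant from kinetic fluorescence after stimulation buffer; % is set by controls: 0 for no effect and ±100 for the full control effect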
#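 Thallium flux read-out: FluxOr dye with Red40 quencher in HBSS/HEPES, 45 min at RT. Rate constants from kinetic reads were normalized to positive and negative DMSO controls. Cells: U2OS virally expressing the 3.1 isoform.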
# MCF10A rerep: DNA re-replication induction in MCF 10a cells; MCF 10A DNA re-replication, Hoechst nuclear intensity, 48 h; Potency, µM (doses to about 46.1 µM), inactives show top-dose activity, positive = re-replication, most hits filed as activators; 2.9% of 350,000 active; AID 624296; note: potency is the fitted concentration of half-maximal effect; % of control where 0% means no effect; nearly all actives have a fitted effect of over 50% in size
# KB-V1 cytotox: KB-V1 MDR subline cytotoxicity | KB-V1 MDR cells viability, CellTiter-Glo, 72 h | Potency, µM (titrated, usually from 46.1 µM), actives largely listed as cytotoxic | 3.4% of 400,000 active; note: potency is the fitted concentration of half-maximal effect; % is set by controls: 0 for no effect and ±100 for the full control effect; nearly all actives have a fitted effect of over 60% in size
#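 Cytotoxicity toward P-gp-expressing KB-V1 cells was determined as loss of CellTiter-Glo luminescence after 72 h at 37 degrees C. Compounds were tested in quantitative HTS format across a concentration range, with curves fitted to normalized data.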
# KB-3-1 tox: KB-3-1 parental cell cytotoxicity; KB-3-1 viability, CellTiter-Glo ATP luminescence, 72 h; Potency, µM (top dose mostly 46.1 µM), most hits filed as cytotoxic; 1.4% of 400,000 active; AID 1347075; note: potency is the fitted concentration of half-maximal effect; % is set by controls: 0 for no effect and ±100 for the full control effect; nearly all actives have a fitted effect of over 60% in size
#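 Cytotoxicity measured as CellTiter-Glo luminescence after 72 h at 37 C. Compound titrations were pinned onto drug-naive KB-3-1 parental adenocarcinoma cells grown in DMEM with 10% FBS, and normalized data fitted to concentration-response curves.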
# SW480 rerep: inducers of DNA re-replication in SW480 colon cancer cells; SW480 DNA re-replication, Hoechst DNA content imaging, 48 h; Potency, µM (highest dose often 46.1 µM), for the others: at the top dose re-replication activation, usual class: activators; 1.8% of 340,000 active; AID 624297; note: potency is the fitted concentration of half-maximal effect; % of control where 0% means no effect; nearly all actives have a fitted effect of over 55% in size
#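 Per well, 250 cells were exposed to pinned compound for 48 hr. Nuclear DNA was visualised with Hoechst (40 min, 37 C) and total object intensity recorded by fluorescence scanning.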
# The depositor's hits bear a star; i = inactive; ? = inconclusive; . = no result shown; ! = a repeat was not active. Sampled rows, rich in hits. Any-hit rate of the full collection: about 7.6%. Unless noted, calls come from the whole dose curve; as a rule, active = well fitted curve in the direction sought with a large enough effect; inconclusive = small, poorly fitted or top-dose-only effect, or another doubt; inactive = no such curve, though single readings can be large; an effect the other way counts as inactive or inconclusive.
SMILES,KCNH2 WT inh,KCNH2 3.1 block,MCF10A rerep,KB-V1 cytotox,KB-3-1 tox,SW480 rerep
CCNC(=O)NC(=O)CSc1nc2ccccc2n1CC(C)C,-12,2,5%,2.9µM*,i,-3%
Cc1ccc(NC(=O)CN2C(=O)S/C(=C/c3ccc(-c4cc(C(=O)O)ccc4C)o3)C2=O)cc1C,4,9,5.8µM*,i,i,?
CC(=O)Oc1ccccc1Cn1c(C)c(C(=O)NCc2ccc(Cl)c(Cl)c2)sc1=O,.,.,.,?,i,.
O=C(Nc1ccnn1C1CCN(CCCc2ccccc2)CC1)c1ccccc1Cl,-120*,-112*,5%,.,.,-4%
COC(=O)N/N=C(C)\C=C\c1ccco1,.,11,?,?,i,?
O=C(NCc1cccs1)C1CC(c2ccc(Cl)c(Cl)c2)=NO1 (stereo unspecified),-4,15,2.3µM*,i,i,-4%
O=C(CN1CCN(C(=O)CNC(=O)c2ccc(N3CCCC3=O)cc2)CC1)Nc1ccccc1Cl,-11,-3,0%,i,i,-14%
CCOc1cc2c3c(c1)C(C)=CC(C)(C)N3C(=O)C2=O,-2,-7,?,?,21µM*,?
COc1ccc(CN(C)CC(O)COC(c2ccc(OC)cc2)c2ccc(OC)cc2)cc1 (stereo unspecified),?,-113*,?,?,i,?
Cc1cccc(OCC(=O)N/N=C/c2cc([N+](=O)[O-])ccc2N2CCOCC2)c1,-2,.,10%,i,i,2%
COc1cccc(NC(=O)c2cc([N+](=O)[O-])ccc2NCc2cccnc2)c1,-12,-10,-1%,3.7µM*,i,9%
CCCCCCCCNc1ccccc1S(=O)(=O)NCc1ccccc1,22,19,5.2µM*,i,i,-6%
CCCCCOc1ccc(C(=O)NCC2(c3ccccc3)CCOCC2)cc1,-25,2,22%,23µM*,i,3%
CC(=O)c1c(C)oc2c1cc(NS(=O)(=O)c1ccc(Cl)c(C)c1)c1ccccc12,.,.,.,i,i,.
CC(C)(C)C(=O)Cn1c(=N)n(Cc2ccccc2)c2ccccc21,-10,-46,18µM*,?,?,?
Cc1ccc(CNC(=O)c2ccc(CS(=O)(=O)Cc3ccc(F)cc3)o2)cc1,.,.,.,i,i,.
Cc1cccc(-n2c(SCC(=O)NCc3ccco3)nnc2-c2ccco2)c1,22,-13,-4%,?,i,-1%
O=P(OC1CCCCC1)(OC1CCCCC1)C(O)c1ccccc1 (stereo unspecified),1,-22,1%,9.2µM*,i,-11%
Cc1cccc(N(CC(=O)Nc2ccc(F)cc2)S(C)(=O)=O)c1,-12,-3,-1%,16µM*,i,6%
COCCNC(=O)C(OC(=O)c1ccco1)c1ccc(OC)cc1 (stereo unspecified),-3,6,-9%,i,?,-4%
COc1ccc(C(=O)N/N=C/c2ccc(OC)c(OS(=O)(=O)c3ccccc3)c2)cc1,-151*,-195*,28%,?,i,9%
CCc1ccc(N2C(=O)C(Cl)=C(Nc3ccc(C(=O)N4CCCC4)cc3)C2=O)cc1,9,9,10µM*,i,i,?
CN(C)C1=NC[C@H](Cc2ccccc2)N1CCc1cccc(F)c1,25,-49,21%,i,i,-13%
CCn1c(CN2CCCCC2)nc2cc(NC(=O)c3ccccc3[N+](=O)[O-])ccc21,.,.,.,i,i,.
COc1cccc(C(N)c2nc(-c3csc4ccccc34)cs2)c1 (stereo unspecified),.,.,.,8.2µM*,7.3µM*,.
SMILES,KCNH2 WT inh,KCNH2 3.1 block,MCF10A rerep,KB-V1 cytotox,KB-3-1 tox,SW480 rerep
COc1ccc(NC(=O)c2coc3ccccc23)cc1OC,-341*,-5,-6%,i,i,-6%
O=C(NNc1c2ccccc2nc2ccccc12)c1ccccc1O,-8,.,7%,21µM*,i,-12%
Cc1cc(C)c(NC(=O)CN2C(=O)C3(SCC(=O)N3c3ccc(F)cc3)c3ccccc32)c(C)c1 (stereo unspecified),.,.,.,15µM*,i,.
Cn1c(=O)n(CCc2ccccc2)c(=O)c2c1nc1n2CCCN1CCc1ccccc1,6,?,21µM*,23µM*,i,?
COC(=O)c1ccc(COC(=O)c2ccc(CS(=O)(=O)c3ccc(C)cc3)cc2)cc1,-3,-12,8%,i,i,-11%
O=C(Nc1ccc(F)c(F)c1)c1cnc(-c2ccccc2)nc1-c1ccccc1,-1,-17,13µM*,i,i,2%
O=C(NC(=S)Nc1ccccc1Br)C1CCCC1,-13,9,3%,i,i,0%
O=C(/C=C/c1ccccc1)CCN1CCCCC1,1,-15,6.5µM*,26µM*,?,2.9µM*
COc1cc(Cl)ccc1OCc1cc(C(=O)N[C@H]2CCCCNC2=O)no1,-11,-6,-1%,i,i,-6%
CCN(CC)CCn1c(=N)n(CCOc2ccccc2)c2ccccc21,27,?,24%,i,?,11µM*
Cc1cc2ccccc2c[n+]1C1CCCCC1,.,.,.,i,4.6µM*,.
Cc1ccc(N(CC(=O)Nc2ccccc2-c2ccccc2)S(=O)(=O)c2ccccc2)c(C)c1,-16,-10,21µM*,i,i,5%
COc1ccc(OC)c(NC(=O)CSc2nc3n[nH]c(C)c3c(=N)n2-c2cccc(Cl)c2C)c1,-5,0,27%,?,?,7%
O=C(CNC(=O)c1ccccc1Cl)c1ccccc1,-1,-5,-5%,i,i,-1%
CCN1CCN(C(=S)c2ccc(Cl)c(Cl)c2)CC1,-5,-2,2%,15µM*,i,-1%
CCN(CC)c1ccc(NC(=O)C2=CCN(S(=O)(=O)c3ccc(F)cc3)CC2)c(C)c1,2,-9,?,i,i,9%
Cc1ccc(OCCSc2nc3ccc(NC(=O)c4ccc(F)cc4)cc3s2)cc1,.,.,.,i,i,.
CCCN1CCN(C(=O)c2ccc(Sc3ccc(C)cc3)c(NC(C)=O)c2)CC1,12,-3,-10%,i,i,-9%
CSc1nc(-c2ccccc2)c(C#N)c(=O)[nH]1,4,-4,0%,i,i,-1%
COc1cc(C2C3=C(COC3=O)Oc3cc4c(cc32)OCO4)cc(OC)c1OC (stereo unspecified),30,-13,0.23µM*,0.1µM*!,0.58µM*,0.13µM*
CCCC(C)C(=O)Nc1nc(C)c(-c2csc(Nc3ccc(Cl)cc3)n2)s1 (stereo unspecified),-4,25,0%,i,8.2µM*,?
